D2 PAM-1 = potentiates the human D2 dopamine receptor allosterically; DiscoveRx D2 beta-arrestin cells, luminescence, 90 min; 100% = 57 uM dopamine signal; potentiation, % (no concentration beside the values); 360,000 compounds, 0.23% hits; AID 624464; in the data active = potentiation above about 50%; inconclusive = mostly about 30% to 49%
Target sequence (P14416 whole entry, looked up): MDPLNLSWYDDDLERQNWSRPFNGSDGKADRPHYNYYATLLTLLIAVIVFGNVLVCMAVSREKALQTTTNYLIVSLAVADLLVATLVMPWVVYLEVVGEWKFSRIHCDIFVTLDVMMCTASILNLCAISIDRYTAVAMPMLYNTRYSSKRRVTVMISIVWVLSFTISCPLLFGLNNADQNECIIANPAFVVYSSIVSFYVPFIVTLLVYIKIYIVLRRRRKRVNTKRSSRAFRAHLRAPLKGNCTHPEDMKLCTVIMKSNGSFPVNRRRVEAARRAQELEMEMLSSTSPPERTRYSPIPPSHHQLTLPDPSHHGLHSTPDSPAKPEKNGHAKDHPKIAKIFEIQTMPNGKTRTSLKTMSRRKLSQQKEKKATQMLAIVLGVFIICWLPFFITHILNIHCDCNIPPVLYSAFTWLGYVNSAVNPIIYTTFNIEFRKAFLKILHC
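D2 cells co-treated with compound plus 50 nM dopamine (EC20) for 90 min at 37 deg C to detect potentiation. Beta-arrestin recruitment was read as enzyme-fragment luminescence after 1 h at ambient temperature. Full response was set by 57 uM dopamine.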
D2 ag-1 = human D2 receptor agonism in beta-arrestin assay. DiscoveRx PathHunter D2 beta-arrestin, luminescence, 90 min; 100% = 57 uM dopamine signal. P14416. activation, % (concentration not given with the values). 360,000 compounds, 0.084% hits; in the data active = activation above about 40%; inconclusive = between about 15% and that limit
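DiscoveRx PathHunter D2 beta-arrestin cells (2,100/well) attached overnight, then compound-stimulated 90 min at 37 C in HBSS/10 mM HEPES/0.1% Tween-20 buffer; beta-galactosidase complementation read by luminescence after 1 h at ambient temperature. Dopamine 57 uM final (EC100) as control.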
D2 ag-2 = D2 dopamine receptor (human) agonism | P14416 | HEK293 T-REx D2 cells, calcium flux agonist mode | activation, % at 2 µM | 340,000 compounds, 0.53% hits | AID 485358;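 active = activation over 3 SD above normal in the single-dose calcium agonist read, cut at about 30% in these data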; note: 0% is about no effect
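In this primary screen, compounds producing a positive calcium signal within 180 s of addition to tetracycline-induced, force-coupled HEK293 Trex D2 cells are flagged; cells are dye-loaded with a no-wash calcium kit beforehand.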
D2 antagonist = antagonizes the human D2 dopamine receptor. P14416. HEK293 TREx D2 cells, calcium flux, dopamine EC80. inhibition, % at 10 µM. 340,000 compounds, 2% hits. AID 485344; in the data active = inhibition above about 30%; inactive = below that, where a call was filed; note: 0% is about no effect
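Measurement of antagonist activity uses fluorescent calcium dye in inducible HEK293 T-REx D2 cells: 10 s baseline, compound addition with 180 s read, EC80 dopamine addition with a further 180 s read.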
D2 PAM-2 = positively modulates the human D2 dopamine receptor allosterically; P14416; HEK293 T-REx D2, calcium flux, EC20 dopamine potentiation; potentiation, % at 10 µM; 340,000 compounds, 0.34% hits; AID 485347;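 active = potentiation over 3 SD above the plate norm, cut at about 30% in these data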; note: 0% is about no effect
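Calcium flux readout, no-wash dye, 1 read/s. Inducible HEK293 Trex D2 line, overnight 30 C. Compound alone 180 s (agonist flags), then EC20 dopamine, another 180 s to score potentiation.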
D3 ag = activates human D3 dopamine receptor beta-arrestin recruitment | Potency, µM (top dose mostly 76.9 µM), inactives show top-dose activation, most hits filed as activators | AID 720506 | 2,300 compounds, 4% hits | shares compounds with D2 ag-2 | DiscoveRx D3 beta-arrestin cells, luminescence, 90 min;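 note: potency is the fitted concentration of half-maximal effect; 100% = dopamine control response; nearly all actives have a fitted effect of over 70% in size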
D2 ag-3 = D2 receptor agonism, beta-arrestin counterscreen; 2,300 compounds, 5.9% hits; AID 720507; shares compounds with D2 ag-2; DiscoveRx PathHunter D2 beta-arrestin, luminescence, 90 min; response scale: percent relative to full dopamine signal; Potency, µM (series often up to 76.9 µM), inactives show at the highest dose activation, hits mostly activators; note: potency is the fitted concentration of half-maximal effect; % of control where 0% means no effect; nearly all actives have a fitted effect of over 70% in size
Numbers without * were called inactive; u = inconclusive; x = no result given; ! = not active in a repeat. An excerpt weighted towards active compounds, which were near 2.4% of everything screened. Unless noted, calls come from the whole dose curve; as a rule, active = well fitted activation curve with a large enough effect; inconclusive = small, poorly fitted or top-dose-only effect; inactive = flat fitted curve, though single readings scatter.

SMILES | D2 PAM-1 | D2 ag-1 | D2 ag-2 | D2 antagonist | D2 PAM-2 | D3 ag | D2 ag-3
O=C(C1CCCCC1)N(Cc1cccnc1)c1nc2c(F)cc(F)cc2s1 | x | x | 1 | x | 12 | x | x
COc1ccc(CCNC(=O)c2cccc(Nc3nc4ccccc4nc3-n3nc(C)cc3C)c2)cc1OC | x | x | 0 | x | -7 | x | x
CN=c1scc(-c2ccc(F)cc2)n1/N=C/c1ccc(O)c(O)c1 | u | 103* | 32* | 76* | x | 13µM* | 32µM*
Cc1cc(C)n(-c2nc3ccccc3nc2N2CCN(c3cccc(C(F)(F)F)c3)CC2)n1 | x | x | 0 | x | -6 | x | x
CCOC(=O)N1CCC(NCCNC(=O)c2ccccc2)CC1 | -13 | 7 | 66*! | 51* | -13 | -2% | 7%
C/C(=N\NC(=O)c1ccc(C)cc1C)c1ccc2c(c1)OCO2 | -8 | -1 | -1 | -3 | -3 | x | x
O=C1N=C(N2CCOCC2)S/C1=C\c1ccc(-c2ccccc2Cl)o1 | -9 | 8 | 42* | -8 | -16 | 0% | u
COc1cc(/C=N/N(CCO)C2=NS(=O)(=O)c3ccccc32)cc(OC)c1OC | 3 | 4 | 0 | -31 | 7 | x | x
CCn1c(=O)c(CCC(=O)N2CCN(c3ccccn3)CC2)c(C)c2c(C)nn(-c3ccccc3)c21 | -4 | 6 | 15 | 8 | 5 | 22% | 13%
CCOc1cc(C)c(Cl)cc1S(=O)(=O)NCCOC | -4 | -1 | 59* | 32* | -18 | -8% | -3%
COc1ccc(-c2cc(C#N)nc(Cl)n2)cc1 | -4 | -2 | 3 | 26 | 5 | -15% | -3%
CC(=O)NCCC(=O)Nc1cc(S(=O)(=O)N2CCCCC2)ccc1N1CCN(C)CC1 | -11 | -2 | 1 | -2 | -2 | x | x
COc1ccc(CN2CCN(C(=O)CC(C)C)CC2)cc1 | -8 | -2 | 38* | 23 | -4 | -2% | 3%
Cc1c(C(=O)NC(C)c2ccccn2)oc2c(Cl)cccc12 (stereo not drawn) | -5 | -4 | 0 | -1 | -1 | x | x
CC(=O)[C@@]1(O)CC[C@H]2[C@@H]3CCC4=CC(=O)CC[C@]4(C)[C@H]3[C@@H](O)C[C@@]21C | 9 | -5 | -1 | 22 | -8 | x | x
O=[N+]([O-])c1cccc(CN2CCC(Cc3ccccc3)CC2)c1 | -34 | -1 | 0 | 21 | -11 | x | x
S=c1[nH]c(-c2ccccc2)cs1 | -16 | 5 | 0 | 8 | 11 | x | x
CN(c1ccc(C(=O)NCc2ccccn2)cc1)S(=O)(=O)c1ccc(Cl)cc1 | -9 | -2 | 0 | -3 | 2 | x | x
Nc1nc(CN2CCN(c3ccccc3)CC2)nc(N2CCCc3ccccc32)n1 | 54* | u | x | x | x | 35µM* | u
Cc1ccc(S(=O)(=O)N2CCCN(Cc3nc4ccccc4c(=O)[nH]3)CC2)cc1 | 3 | 1 | 0 | 7 | 3 | x | x
Cc1nc2nc(C)c(CCC(=O)NCCCN3CCN(c4cccc(Cl)c4)CC3)c(C)n2n1 | -16 | u | 75* | 73* | -14 | 10% | u
CCCCC(=O)N(C)c1c(C)nc2ccc(C(=O)NCCN(C)C)cn12 | -10 | -4 | x | x | x | x | x
CCCCNC(=O)C1(N2C(=O)c3ccccc3C2=O)CCCC1 | -16 | -1 | x | x | x | x | x
O=C(Cc1cccc(NC(=O)C2CCN(C(=O)C3CC3)CC2)c1)Nc1cccc(C(=O)N2CCCC2)c1 | 10 | 2 | 1 | 2 | 4 | -4% | -5%
CCN(CC)CCCNC(=O)c1nn(C)c2c1CSc1ccccc1-2 | x | x | 0 | x | -5 | x | x
C#CCn1c2ccccc2c2nc3ccccc3nc21 | -1 | 1 | 0 | -13 | 14 | x | x

Screens (PubChem)
